Screening results (PubChem BioAssay)
An excerpt weighted towards active compounds, which were near 11% of everything screened.
JMJD2A Tudor = JMJD2A Tudor domain (human) inhibition; O75164; AlphaScreen JMJD2A-Tudor / H3K4me3 peptide binding; Potency, µM (highest dose often 114 µM), without a hit: at the highest dose activity change, negative = inhibition, usual class: inhibitors; hit rate 4.4% among 390,000; AID 504339; further: on the % scale 0 is the no-effect control and ±100 the full control effect; nearly all actives have a fitted effect of over 50% in size
Target sequence (O75164 whole entry, looked up, the tested form may be a part): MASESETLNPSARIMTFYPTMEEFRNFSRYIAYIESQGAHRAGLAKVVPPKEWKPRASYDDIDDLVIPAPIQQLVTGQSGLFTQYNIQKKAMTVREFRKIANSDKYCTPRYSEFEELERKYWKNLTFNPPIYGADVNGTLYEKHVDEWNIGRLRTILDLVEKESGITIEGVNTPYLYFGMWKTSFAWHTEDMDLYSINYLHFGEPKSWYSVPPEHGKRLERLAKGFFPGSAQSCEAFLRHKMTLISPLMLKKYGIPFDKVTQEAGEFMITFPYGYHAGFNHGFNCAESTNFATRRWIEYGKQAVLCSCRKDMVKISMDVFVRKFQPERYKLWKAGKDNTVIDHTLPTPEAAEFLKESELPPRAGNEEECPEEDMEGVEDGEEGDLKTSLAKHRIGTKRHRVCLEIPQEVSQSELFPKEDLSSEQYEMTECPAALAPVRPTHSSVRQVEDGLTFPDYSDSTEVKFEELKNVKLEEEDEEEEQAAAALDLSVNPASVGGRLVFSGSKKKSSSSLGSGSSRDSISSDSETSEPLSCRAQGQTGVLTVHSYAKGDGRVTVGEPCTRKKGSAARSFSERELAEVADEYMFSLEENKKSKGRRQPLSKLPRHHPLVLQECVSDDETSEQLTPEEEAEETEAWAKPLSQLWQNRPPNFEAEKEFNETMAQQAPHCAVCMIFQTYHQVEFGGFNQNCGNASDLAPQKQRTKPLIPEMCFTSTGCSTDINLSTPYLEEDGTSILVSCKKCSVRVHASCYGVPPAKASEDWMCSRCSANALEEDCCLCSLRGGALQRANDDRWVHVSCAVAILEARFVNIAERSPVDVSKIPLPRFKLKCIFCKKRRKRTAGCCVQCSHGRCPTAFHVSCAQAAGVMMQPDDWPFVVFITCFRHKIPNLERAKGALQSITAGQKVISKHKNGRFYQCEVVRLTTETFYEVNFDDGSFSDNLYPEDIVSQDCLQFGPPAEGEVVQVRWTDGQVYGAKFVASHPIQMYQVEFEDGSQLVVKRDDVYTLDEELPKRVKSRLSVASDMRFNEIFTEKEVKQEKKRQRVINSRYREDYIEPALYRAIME
L3MBTL1 block = L3MBTL1 (human) inhibition; hit rate 0.66% among 230,000; Potency, µM (top dose mostly 57.1 µM), inactives show top-dose activity, negative = inhibition, hits mostly inhibitors; AID 485360; Q9Y468; AlphaScreen L3MBTL1–H3K9me1 peptide binding; further: on the % scale 0 is the no-effect control and ±100 the full control effect; nearly all actives have a fitted effect of over 60% in size
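L3MBTL1 (50 nM) pre-complexed 30 min with biotinylated H3(1-15)K9me1 peptide (75 nM), then compounds added for 30 min at room temperature; AlphaScreen streptavidin donor/nickel chelate acceptor beads (10 ug/mL final) read after 30 min dark incubation.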
HP1b binding inh = HP1-beta chromodomain-methylated histone interaction inhibition | P83916 | AlphaScreen HP1-beta / biotin-H3K9me3 peptide binding | Potency, µM (highest dose often 114 µM), inactives show at the top dose activity change, negative = inhibition, most hits filed as inhibitors | hit rate 0.56% among 390,000 | AID 540317; further: nearly all actives have a fitted effect of over 70% in size
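Compound inhibition of the preformed complex between 50 nM HP1-beta and 50 nM biotinylated H3K9me3 peptide was read by AlphaScreen. Buffer was PBS pH 7.4 with 0.01% Tween-20. Incubations ran 30 min at room temperature, with 10 ug/mL donor/acceptor beads.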
G9a inh = inhibitors of human histone lysine methyltransferase G9a; hit rate 8.8% among 350,000; AID 504332; Potency, µM (doses to about 102 µM), without a hit: at the highest dose activity, negative = inhibition, usual class: inhibitors; G9a H3K9 monomethylation, AlphaScreen, 2 h; further: on the % scale 0 is the no-effect control and ±100 the full control effect; nearly all actives have a fitted effect of over 75% in size
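Chemiluminescent proximity detection of H3K9 monomethylation, read after 10 min bead incubation in the dark. Reaction: 20 nM G9a, 500 nM biotin-H3K9 peptide, 20 uM SAM cofactor, 2 h, room temperature, following 15 min enzyme-compound preincubation.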
BAZ2B block = BAZ2B (human) inhibition | AlphaScreen BAZ2B-H3K14Ac peptide displacement | Q9UIF8 | Potency, µM (doses to about 114 µM), inactives show top-dose activity change, negative = inhibition, actives largely listed as inhibitors | hit rate 4.4% among 360,000 | AID 504333; further: on the % scale 0 is the no-effect control and ±100 the full control effect; nearly all actives have a fitted effect of over 60% in size
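AlphaScreen displacement: compounds (up to 110uM) incubated 30 min at room temperature with a preformed 50 nM BAZ2B/50 nM biotinylated H3K14Ac peptide complex in PBS pH 7.4 with Tween-20. Donor and acceptor beads at 10 ug/mL final added, 20 min light-protected before reading.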
Numbers without * were called inactive; ? = inconclusive; · = no result given; ! = a repeat was not active; [ ] = remark or other dose. The call rests on the fitted dose curve; in most records, active means well fitted inhibition curve with a large enough effect; inconclusive means small, poorly fitted or top-dose-only effect; inactive means no such curve, though single readings can be large or run the other way. Potency means the concentration at half of the fitted maximal effect.

SMILES	JMJD2A Tudor	L3MBTL1 block	HP1b binding inh	G9a inh	BAZ2B block
O=C(O)CCCN1C(=O)/C(=C/C=C/c2ccco2)SC1=S	5.6µM*	0.71µM*	14µM*	-170%[12.7 µM]	4µM*
Cc1c(Cl)cccc1NC(=O)c1ccc(NC(=O)N2CCSc3ncccc32)cc1	-1%	·	32%	?	1%
O=S(=O)(c1ccc(Br)s1)N1CCN(c2ccc(F)cc2)CC1	-14%	·	-8%	40µM*	6%
CCc1nnc(NS(=O)(=O)c2ccc(NC(=S)NC(=O)c3ccccc3)cc2)s1	?	-4%	-6%	?	?
Cc1ccc(-c2cc(C(=O)N3CC(C)OC(C)C3)c3ccccc3n2)o1 (centres undefined)	-9%	-1%	38%	10µM*	7%
N/C(=N\NS(=O)(=O)c1ccccc1C(F)(F)F)c1ccccn1	3%	18%	57%	·	-8%
CN(C)S(=O)(=O)c1ccc(=S)[nH]c1	56µM*	9%	?	1.4µM*	·
CC(=O)c1cccc(NC(=O)CNC(=O)c2sc3ccccc3c2Cl)c1	-11%	5%	14%	-1%[59 µM]	5%
COc1ccccc1Nc1nc2c(S(=O)(=O)c3ccc(C(C)C)cc3)nnn2c2ccsc12	10%	·	63%	21%[59 µM]	5%
Cc1cccc(-c2nc3scc(CCNC(=O)c4ccccc4Cl)n3n2)c1	-4%	·	26%[57 µM]	4%[59 µM]	4%
CCOC(=O)N1CCN(c2ccncc2S(=O)(=O)N2CCCCC2)CC1	2%	·	41%	0%	-9%
Cc1ccc(CN2CCN(CC(=O)NCCCN3CCN(c4ccc(F)cc4)CC3)C2=O)cc1	-31%	-2%	6%	-8%	-36%
Cc1cccn2c(=O)c(C(=O)NCCc3ccc(S(N)(=O)=O)cc3)c(O)nc12	-8%	·	9%	?	1%
Clc1cncc(Cl)c1NNc1c2ccccc2nc2ccccc12	?	2%	1%	1.3µM*	?
O=C(CSc1n[nH]c(=O)n1Cc1ccccc1)Nc1ccc(F)c(F)c1F	-13%	·	24%	40µM*	?
c1ccc(COc2ccc(OCCCN3CCCCC3)cc2)cc1	40µM*	·	?	13µM*	?
C=CCOc1ccccc1CN1CCC(Oc2ccc(C(=O)N3CCCCC3)cc2)CC1	-15%	·	26%	94%	1%
CC(C)[C@H]1COC(c2cc(Cl)cc(Cl)c2)=N1	·	·	·	20%	·
O=C(CSc1nnc(C2CC2)n1-c1ccccc1)NCc1ccco1	-20%	·	22%	79µM*	14%
CCCCCCn1c(-c2cccs2)n[nH]c1=S	28µM*	-13%	-15%	5.6µM*	-23%
CC(=C/c1ccccc1)/C=N/n1c(C)n[nH]c1=S	32µM*	10%	2%	·	-7%
O=C(Nc1ccc2nc(-c3ccco3)[nH]c2c1)c1ccco1	-26%	·	37%	71µM*	?
Nc1nn2cc(-c3ccc(Br)cc3)nc2c2ccccc12	-18%	·	16%	79µM*	-31%
O=C(NNc1c2ccccc2nc2ccccc12)c1ccc(Cl)cc1	-23%	·	-2%	35µM*	?
COc1ccc(C(=O)NCCn2cc(SCC(=O)Nc3ccc(F)cc3)c3ccccc32)cc1	-18%	·	27%	5%[59 µM]	-26%
SMILES	JMJD2A Tudor	L3MBTL1 block	HP1b binding inh	G9a inh	BAZ2B block
CC(C)Oc1ccc(CNC(=O)Nc2ccc3c(c2)N(C)C(=O)c2ccccc2S3)cc1	-5%	·	67%	-13%[59 µM]	0%
CCOC(=O)c1nc(Nc2ccc(Nc3ccccc3)cc2)c2ccccc2n1	28µM*	·	?	?	16µM*
COc1ccc(-c2ccc(/C=C3\C(=O)N(c4ccccc4)N=C3c3ccccc3)o2)c([N+](=O)[O-])c1	?	-17%	3.5µM*	7.1µM*	8.9µM*
O=C1COc2ccc(-c3csc(NCCc4ccccc4)n3)cc2N1	?	-15%	-18%	40µM*	50µM*
N/C(=N\N=C\c1ccc(O)c(O)c1)c1nonc1N	-25%	-17%	35%	20%[59 µM]	45µM*
Cc1ccc(S(=O)(=O)c2ccc([N+](=O)[O-])cn2)cc1	-29%	·	6%[57 µM]	40µM*	?
O=C(O)c1cccnc1SC1CC(=O)N(c2ccc(OC(F)F)cc2)C1=O (centres undefined)	-4%	·	22%	45µM*	-18%
Cc1ccc(C(=O)Nc2ncc3c(n2)CC(c2ccco2)CC3=O)cc1 (centres undefined)	-9%	-7%	21%	?	-5%
COc1cc(CNn2cn[nH]c2=S)ccc1OCC(=O)NC(C)(C)C	?	-3%	52%	18µM*	-33%
CCCCN(Cc1cccs1)S(=O)(=O)c1cc(-c2cc(C)no2)ccc1C	26%	·	69%	30%[59 µM]	16%
CC1(C)CC(=O)C2=C(C1)NC(Nc1nc3ccccc3o1)=NC2c1cccc(O)c1 (centres undefined)	-28%[57.1 µM]	·	17%[57 µM]	·	·
CCOC(=O)c1sc2ccccc2c1S(=O)(=O)NCc1ccccc1OC	-9%	·	32%	3%[59 µM]	4%
CC(=O)Nc1ccc(S(=O)(=O)Nc2ccc(C)c(C)c2)cc1	-5%	·	·	·	·
CCC(C)NC(=O)c1ccccc1NC(=O)CN1C(=O)c2cccc3cccc1c23 (centres undefined)	22%	·	66%	26%[59 µM]	5%
O=C(CN1CCN(c2ccccc2O)CC1)Nc1ccc2c(c1)CCC2	?	0%	-12%	71µM*	-9%
Cc1cccnc1NC(=O)Nc1cccc2ccccc12	-15%	·	10%	7.1µM*	-2%
CCOc1ccc(C2C(C(=O)Nc3ccc(OC)cc3)=C(C)Nc3nc(SCc4ccc(Cl)cc4)nn32)cc1 (centres undefined)	4%	·	47%	10%[59 µM]	32%
COc1cccc(-c2nc3c(C#N)c[nH]n3c2NC2CCCCC2)c1	-11%	·	46%	?	-25%
O=C(NNC(=O)C12CC3CC(CC(C3)C1)C2)c1cnccn1	-1%	22%	33%	3.2µM*	-3%
COc1ccc(Cl)cc1-n1c(N)c(C(N)=O)sc1=S	?	0%	?	8.9µM*	-2%
CCOC(=O)c1cnc(SCC(=O)Nc2ccc(N3CCOCC3)cc2)nc1N	·	·	·	25µM*	3%
Cc1ccc(-n2c(C)nn(-c3ncc(C(F)(F)F)cc3Cl)c2=O)cc1	-1%	·	71%	-2%[59 µM]	-6%
CN1Cc2c(N)cccc2[C@H](c2ccccc2)C1	·	·	·	13%[21.5 µM]	·
O=C(NCC(c1ccc2c(c1)OCO2)N1CCOCC1)c1ccc(F)cc1 (centres undefined)	-6%	·	18%[57 µM]	19%[59 µM]	2%
Cc1nc([N+](=O)[O-])c(C(=O)OCc2cccc(Br)c2)n1C	-16%	·	33%	50µM*	-17%
CC(=O)c1c(C)[nH]c(C(=O)NCC2CCCCC2)c1C	-18%	·	13%	40µM*	-13%
